Results on 97 compounds are retold here after PubChem BioAssay AID845 (Columbia University Molecular Screening Center, 2007).

Among all 94,000 compounds or so, about 390 (0.41%) were called active. The entries come from a sample that favours actives as a whole. Unmarked numbers belong to inactive results.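 Rule for the calls: active = cell count reduction more than 3 SD above the screen-wide mean (cut at about 70% in these data); inactive = the rest.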

The assay can be described thus: HUVEC cell count loss after compound exposure – imaging, Hoechst nuclear count, IL-1B stimulus, cytotoxicity control for IL-1B NFkB translocation project, primary screen (AID 845).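 Note: normalized per plate to untreated control cells as the no-loss baseline.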 Particulars: IL-1B stimulated, at 2 µM, hits give high values.
`COc1cc(C)nc(N2CCCC(C(=O)NCC(C)C)C2)n1` (configuration not stated): the cell count reduction is -46.9%. Regarding `CN(C(=O)CSc1nc(C2CC2)nc2ccccc12)c1nc(-c2ccccc2)cs1`, the cell count reduction is 0.9%. For `Cc1ccc(-n2cc3ccc([N+](=O)[O-])cc3n2)cc1` the value was -52.5%; for `O=C(Nc1nnc(SCc2ccccc2)s1)c1ccco1`, -6.4%. As for `CC/C(O)=N\S(=O)(=O)c1ccc(N=NN(C)C)cc1`, the figure is -5.3%. As for `O=C(NCc1cccnc1)Nc1ccccc1F`, the cell count reduction is 30.7%. Consider `COc1ccc(-c2cc(C(=O)NCc3ccco3)no2)cc1OC`, for which the cell count reduction was 3%. For the compound `O=C(Nc1ccccc1Cl)O/N=C(/c1ccccc1)c1ccccn1`, the cell count reduction was -21.6%. Regarding `O=C(C(NS(=O)(=O)c1cccc2nsnc12)c1ccccc1)N1CCN(c2ccccn2)CC1` (configuration not stated), the cell count reduction is -35.8%. For `Cc1ccccc1CSCCNC(=O)c1ccc(Cl)c(S(=O)(=O)N2CCOCC2)c1` the value was -18.7%.

`O=C(c1ccccc1-c1ccccc1)N1CCOCC1`: the cell count reduction was -0.4%. Turning to `CCn1c(=O)c(=O)n(CC)c2cc(S(=O)(=O)N3CCc4ccccc43)ccc21`, the cell count reduction is 14.3%. As for `CC(C(=O)Nc1ccccc1-c1ccccc1)N1CCOCC1` (configuration not stated), the figure is 91.2% (active); as for `COc1cccc(/C=N\Nc2nncc(-c3ccccc3)n2)c1`, 13.5%; as for `CC1CCCCN1S(=O)(=O)c1ccc(C(=O)Nc2nnc(-c3cccs3)o2)cc1` (configuration not stated), -4.4%.

Consider `CCOc1ccc(NC(=O)Nc2cc(C)ccc2OC)cc1`, for which the cell count reduction is -41.8%.

For `N=c1oc2ccccc2cc1C(=O)N/N=C/c1ccccc1`, the cell count reduction is 23.4%. For `CNC(=O)c1c(NC(NC(=O)c2ccco2)C(=O)c2ccc(Cl)cc2)sc2c1CCCC2` (configuration not stated) the value was 9.9%; for `CNS(=O)(=O)c1cnccc1N1CCN(c2cccc(C)c2)CC1`, -0.7%. Turning to `CC(Oc1ccc(Cl)cc1)c1ccnn1S(C)(=O)=O` (configuration not stated), the cell count reduction was 7.5%. As for `Cc1ccc(Nc2nnc(SCc3ccccc3)s2)cc1`, the figure is 22.5%; as for `N#Cc1c(C(F)(F)F)cc(-c2ccccc2)nc1SCC(=O)N1CCOCC1`, 11.3%. Consider `COc1ccc(C(C#N)Nc2ccc(C)cc2)cc1` (configuration not stated), for which the cell count reduction is -28.6%. As for `COc1cc(/C=N/NC(=O)Nc2ccccc2)ccc1OCCOc1ccccc1C`, the figure is 70% (active). As for `CCOC(=O)c1c(NC(=O)CSc2nnc(C)c(=O)[nH]2)sc2c1CCC2`, the figure is -24.4%.

Consider `O=C(NNC(=O)c1cccnc1)Nc1ccccc1`, for which the cell count reduction was 19.6%. Turning to `O=C(Cc1ccccc1)Nc1c(C(=O)N2CCCCCC2)cnn1-c1ccccc1`, the cell count reduction is -8.3%. For `COc1ccc(S(=O)(=O)N2CCCC(C(=O)N3CCN(C)CC3)C2)cc1C` (configuration not stated), the cell count reduction was -33.6%. As for `Cc1nc2c(-c3ccccc3)c(C)[nH]n2c(=O)c1Cl`, the figure is 86.7% (active). For `COc1ccc2c(c1OC)C(=O)c1ccccc1C2=O` the value was -3.8%; for `O=C1/C(=C\Nc2ccccc2)CCN1c1ncccn1`, -32.2%. For `COc1cc(/C=N/O)cc(Br)c1OCc1cccc(Cl)c1` the value was -29.3%. Regarding `O=C(CN1CCCCCC1)Nc1ccc(Br)cc1Br`, the cell count reduction is 6.4%. For `Cc1c(C(=O)NCc2ccccc2)cnn1-c1ccccc1` the value was -8.5%. Turning to `Cn1c(=O)c2c(ncn2CC(COCc2ccccc2Cl)OCc2ccccc2Cl)n(C)c1=O` (configuration not stated), the cell count reduction was 8.7%.

On to `COc1c(Cl)cc(C(=O)Nc2ccc(Cl)cn2)cc1Cl`, for which the cell count reduction is -4.5%.

On to `Cc1ccc(SCC2=NNC(=O)C2)cc1`, for which the cell count reduction is -29.7%.

In the case of `C=CCOc1ccc(Cl)cc1CNCCCN1CCOCC1`, the cell count reduction was 6.4%. For `COCC(C)NC(=O)c1ccc(-n2nc(C(F)(F)F)cc2-c2cccs2)cc1` (configuration not stated) the value was -9.2%; for `Cc1[nH]n(-c2cccc(Cl)c2)c(=O)c1-c1ccc(Cl)cc1`, -1.3%; for `C=C(C)c1cccc(C(C)(C)NC(=O)N2CCN(c3ncccn3)CC2)c1`, 22.8%.

For the compound `CC(C)(C)c1nc2ccccc2c(=O)n1N1C(=O)c2ccccc2C1=O`, the cell count reduction is -11.3%. For `CSCCC(NC(=O)COc1ccccc1)C(=O)OCC(=O)c1cc2ccccc2o1` (configuration not stated) the value was -13.3%; for `COCCCNC(=O)CN1CCN(Cc2ccccc2Cl)C1=O`, -10.5%; for `OC(CN1C2=NCCCN2c2ccccc21)c1ccc(Br)cc1` (configuration not stated), 8.9%. For the compound `CCOC(=O)C1(S(=O)(=O)c2ccc(Cl)cc2)CCN(Cc2ccccc2)CC1`, the cell count reduction is -78.7%. For `CC(=O)C1=C(C)NC(=O)NC1c1cc(Br)ccc1OCC#N` (configuration not stated) the value was -86.7%; for `CC(=O)Nc1ccc(N2C(=O)C3C4CC(=O)C(c5ccccc54)C3C2=O)cc1` (configuration not stated), -15.5%; for `CNC(=S)N1N=C(c2ccccc2)CC1c1ccc(Br)cc1` (configuration not stated), -18.6%.

For `O=c1[nH]c(SCc2ccccc2)nnc1-c1ccccc1`, the cell count reduction is -19.8%. As for `O=c1[nH][nH]c(C(F)(F)F)c1C=NCc1ccccc1Cl`, the figure is 86.3% (active).

Turning to `CCOCCCNC(=O)C(NC(=O)c1ccc(=O)[nH]c1)c1ccc(Cl)cc1` (configuration not stated), the cell count reduction was -8.1%. For `COC(=O)c1cc(NC(=O)CC2C(=O)NCCN2C(=O)c2ccc(F)cc2)cc(C(=O)OC)c1` (configuration not stated), the cell count reduction is -3.7%. As for `CCN(CC)C(=O)CSc1nnc(CNc2ccc(F)cc2)n1Cc1ccco1`, the figure is -17.8%; as for `CCOC(=O)c1c(NC(=O)/C=C/c2ccco2)sc(C)c1C`, -43.8%. As for `Cc1nc(SCC(=O)c2ccccc2)c([N+](=O)[O-])[nH]1`, the figure is -10.8%; as for `CC12CCC(C(=O)N3CCN(c4ncccn4)CC3)(c3nc4ccccc4nc31)C2(C)C` (configuration not stated), 82.1% (active); as for `COc1ccc(-c2nnc(SCC(=O)c3ccc4c(c3)OCCO4)o2)cc1`, -13.4%.

On to `O=C(NCC(=O)N(Cc1cccs1)C(C(=O)NC1CCCCC1)c1ccco1)c1cccs1` (configuration not stated), for which the cell count reduction was 24.1%. For `O=c1c2ccccc2nc2n1C(CSc1ccc(F)cc1)CN2` (configuration not stated) the value was -9.2%. Turning to `CC(=O)c1cnn(-c2cc(Oc3ccc(F)cc3)ncn2)c1C`, the cell count reduction was -1.7%. As for `Cc1ccc(-c2csc(SCC(=O)Nc3cc(C)on3)n2)cc1`, the figure is 8.8%. For `Cc1cc(C)c(OCC(=O)N/N=C/c2ccco2)c(C)c1` the value was 19.3%; for `O=C(c1ccc(CN2CCOCC2)cc1)N1CCN(c2ccccc2F)CC1`, 2.7%. For `CCCC(=O)C1=C(N(C)c2ccccc2)CC(C)(C)C(C(=O)OC)C1=O` (configuration not stated) the value was 87.1% (active); for `O=C(NC1=NCCS1)[C@H](Cc1ccccc1)N1C(=O)c2ccccc2C1=O`, -5.1%; for `Cc1ccc(S(=O)(=O)N(c2cccc(C)c2)C2CCS(=O)(=O)C2)cc1` (configuration not stated), 5.1%. On to `Cc1cccn2c(=O)c(/C=C(\C#N)S(=O)(=O)c3ccc(Cl)cc3)c(N3CCC(C(N)=O)CC3)nc12`, for which the cell count reduction was 28.1%.

As to `CSc1ccc(C#N)cc1NC(=O)c1ccc(Cl)cc1`, the cell count reduction is -20.7%. As for `CCN(CC)S(=O)(=O)c1ccc(N2CCOCC2)c(C(=O)O)c1`, the figure is 5.3%; as for `CCCNC(=O)N1CCN(C(=O)NCCC)CC1`, 4.6%; as for `c1cnc(Nc2nc(-c3ccc4ccccc4c3)cs2)nc1`, 22.7%. `CC(=O)c1nn(-c2cccc(Br)c2)cc1C(=O)c1cccc2ccccc12`: the cell count reduction is -1.6%. With `Cc1nnc(SCC(=O)NC2CCCC2)s1`, the cell count reduction was 22.6%.

For `CC(Sc1nncn1C)C(=O)Nc1ccccc1-c1ccccc1` (configuration not stated), the cell count reduction was 35.5%.

For the compound `COc1ccc(C)cc1NC(=O)CCS(=O)(=O)c1cccc2nonc12`, the cell count reduction is 0.3%. For `CCc1cccc(C)c1N(C(=O)Cn1c(CO)nc2ccccc21)C(C)COC` (configuration not stated) the value was -7.6%. For `CCOc1cc(NC(=O)c2cnccn2)c(OCC)cc1NC(=O)c1ccc(C)cc1` the value was -42.4%. `CCOc1ccc(CN2CCCN(C)CC2)cc1`: the cell count reduction is -10.1%. As for `COc1cc(OC)nc(NC(=O)CCl)n1`, the figure is -85.3%; as for `CCc1c(O)nc(SCC(=O)Nc2ccccc2)n(C(C)CC)c1=O` (configuration not stated), -2.8%. For `CCOc1ccccc1NC(=O)C1CCCN(C(=O)Nc2ccccc2)C1` (configuration not stated) the value was -30.5%. As for `CCOC(=O)c1ccc2c(c1)nc(C)n2CC`, the figure is 8.9%.

On to `CCn1nnnc1SCC(=O)c1ccc(C)cc1C`, for which the cell count reduction was -33.9%.

Consider `C=C(C)C(=O)Nc1cccc(C(C)=O)c1`, for which the cell count reduction is 1.7%. For `O=c1[nH]n(-c2cccc(Cl)c2)c2ncccc12`, the cell count reduction is -27.9%. For `CCCC(O)(c1ccc(OC)cc1)C(CN(C)C)c1ccccc1` (configuration not stated) the value was -16.3%; for `Cc1ccc(O/C=C2\OC(=O)c3ccccc32)cc1`, -34.7%. As for `COc1ccc(F)cc1S(=O)(=O)Nc1ccc2c(c1)OCO2`, the figure is -1.3%. In the case of `CCCC(=O)Nc1nc2ccc(NC(=O)c3cccnc3)cc2s1`, the cell count reduction was -12.3%. As for `CCc1ccc(CNC(=O)CCc2nc(-c3cccs3)no2)cc1`, the cell count reduction is 5.9%.

Turning to `O=[N+]([O-])c1ccccc1/C=N/n1c(COc2ccccc2)n[nH]c1=S`, the cell count reduction was -18.2%.

In the case of `O=C(Cc1ccc(S(=O)(=O)N2CCCC2)s1)NC1CCCCCC1`, the cell count reduction is -2.6%. Regarding `CCCC(=O)C1CCN(Cc2ccccc2)CC1`, the cell count reduction is -26.8%. For `Cc1ccc(OCC(=O)N2CCN(C(=O)c3cccnc3)CC2)cc1` the value was -38.8%.

Turning to `Cc1ccc(NC(=S)NC(=O)c2ccc(-c3ccccc3)cc2)cc1`, the cell count reduction is -7.3%. As for `CC(C)CNS(=O)(=O)c1ccc(OCC(=O)Nc2ccc3c(c2)OCO3)c(Cl)c1`, the cell count reduction was -38.8%.
